Assay outcomes: PubChem, National Center for Advancing Translational Sciences (NCATS)
RE007 growth inh – qHTS Assay for Inhibitors of the HIV-1 protein Vpr; AID 651644, 2012; Potency, µM (top dose mostly 92.2 µM), hits mostly inhibitors; S. pombe RE007 Vpr strain, BacTiter-Glo ATP luminescence, 24 h; hit rate 0.21% among 360,000; active = well fitted falling curve with a large enough effect; inconclusive = small, poorly fitted or top-dose-only effect; inactive = no such curve, though single readings can be large or run the other way; also: nearly all actives have a fitted effect of over 50% in size
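Fission yeast RE007 carrying one integrated HIV-1 vpr copy, seeded at OD 0.01 in PMG+AL medium with 23 nL pinned compound. Grown 24 h at 30 degrees; viability read by BacTiter-Glo luminescence after 5 min.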
Pf growth 48h – Primary qHTS for delayed death inhibitors of the malarial parasite plastid, 48 hour incubation; hit rate 5.9% among 310,000; Potency, µM (titrated, usually from 28.7 µM), actives largely listed as inhibitors; P. falciparum luciferase growth in erythrocytes, 48 h
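Read-out is firefly luciferase luminescence from an integrated reporter in P. falciparum, so falling signal marks reduced parasite growth. Infected erythrocytes were at 2% hematocrit and 0.1% parasitemia (final) in Albumax-supplemented RPMI 1640.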
Pf growth 96h – Primary qHTS for delayed death inhibitors of the malarial parasite plastid, 96 hour incubation; P. falciparum luciferase reporter growth, 96 h; Potency, µM (titrated, usually from 28.7 µM), usual class: inhibitors; hit rate 6.9% among 320,000
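96 h incubation, 37 C, 5% CO2, of luciferase-reporter P. falciparum-infected RBCs (2% hematocrit, 0.05% parasitemia final) with test compounds; endpoint luminescence.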
NS1 function inh – qHTS Assay for Inhibitors of Influenza NS1 Protein Function; Potency, µM (highest dose often 46.1 µM); hit rate 0.4% among 270,000; calls by dose curve; also: actives are rising curves; nearly all actives have a fitted effect of over 50% in size
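Compounds were scored for reversing the slow growth caused by influenza A NS1 in S. cerevisiae, measured by optical density at 600 nm. Assay medium contained 2% galactose at pH 6.0; NS1-free yeast of the same strain were the positive control.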
SARS PLpro yeast – qHTS of Yeast-based Assay for SARS-CoV PLP. S. cerevisiae expressing SARS-CoV PLpro, growth rescue. Potency, µM (titrated, usually from 32.9 µM), actives largely listed as activators. hit rate 0.19% among 330,000; calls by dose curve; also: nearly all actives have a fitted effect of over 55% in size
Hits are given with their value; [ ] = remark or other dose. Sampled rows, rich in hits. Any-hit rate of the full collection: about 9.5%. Unless noted, calls follow the shape of the dose curve; as a rule, active = well fitted inhibition curve with a large enough effect; inconclusive = small, poorly fitted or top-dose-only effect, or another doubt; inactive = no such curve, though single readings can be large or run the other way.

How did C#CCNC(=O)C1=C[C@@H](c2cn(C(C)=O)c3ccccc23)C[C@@H](OCc2ccc(CO)cc2)O1 do in these assays?
RE007 growth inh: inactive; Pf growth 48h: 8.28µM; Pf growth 96h: 6.57µM; NS1 function inh: inactive; SARS PLpro yeast: inactive

What do the screens show for `CC1CCCCC1NC(=O)COC(=O)c1c2c(nc3ccccc13)/C(=C/c1ccco1)CC2` (stereo not given)?
RE007 growth inh: inactive; Pf growth 48h: inactive; Pf growth 96h: 14.7µM; NS1 function inh: inactive; SARS PLpro yeast: inactive

How did CCC1=C(OC(=O)N(CC)CC)N2C(=O)OC(=NCC(=O)OC)[C@]2(Cc2ccccc2)[C@H]2C1=CC[C@H]1C(=O)N(c3ccccc3)C(=O)[C@H]12 do in these assays?
RE007 growth inh: inactive; Pf growth 48h: 6.6µM; Pf growth 96h: 9.3µM; NS1 function inh: inactive; SARS PLpro yeast: inactive

Results for CCOC(=O)Cc1csc(NC(=O)Cn2c(=O)oc3ccccc32)n1 ?
RE007 growth inh: inactive; Pf growth 48h: inactive; Pf growth 96h: inactive; NS1 function inh: inactive; SARS PLpro yeast: inactive

Results for O=C(NCc1ccccc1CN1CCCC1)c1cc2cc(Cl)ccc2o1 ?
RE007 growth inh: inactive; Pf growth 48h: 13µM; Pf growth 96h: inconclusive; SARS PLpro yeast: inactive

Results for CCOCCn1c(CN2CCN(c3ccc(F)cc3)CC2)nc2c1c(=O)n(C)c(=O)n2C ?
RE007 growth inh: inactive; Pf growth 96h: 7.4µM; NS1 function inh: inactive; SARS PLpro yeast: inactive

Results for CC(C(=O)c1ccc(-c2ccccc2)cc1)[n+]1ccccc1 (stereo not given) ?
RE007 growth inh: inactive; Pf growth 48h: 8.3µM; Pf growth 96h: 2.3µM; NS1 function inh: inactive; SARS PLpro yeast: inactive

How did COC(=O)N/N=C/c1cc(N=Nc2ccccc2Cl)ccc1O do in these assays?
RE007 growth inh: inactive; Pf growth 48h: inconclusive; Pf growth 96h: 7.4µM; NS1 function inh: inactive; SARS PLpro yeast: inactive

What do the screens show for `CCOc1ccc(Nc2ccc(S(=O)(=O)N3CCN(C)CC3)cc2[N+](=O)[O-])cc1OCC`?
RE007 growth inh: inactive; Pf growth 48h: 12µM; Pf growth 96h: inconclusive; SARS PLpro yeast: inactive

Results for COc1ccc(C2c3[nH]c4ccccc4c3CCN2C(=O)c2ccccc2C(C)=O)c(F)c1 (stereo not given) ?
RE007 growth inh: inactive; Pf growth 48h: inconclusive; Pf growth 96h: inactive; NS1 function inh: inactive; SARS PLpro yeast: inactive

What do the screens show for `Nc1nc(CCl)nc(Nc2ccc3ccccc3c2)n1`?
RE007 growth inh: inactive; Pf growth 48h: inconclusive; Pf growth 96h: 13µM; NS1 function inh: inactive; SARS PLpro yeast: inactive

Results for COc1ccc(N2CCN(C(=O)CCc3nnc4ccc(N5CCCC5)nn34)CC2)cc1 ?
RE007 growth inh: inactive; Pf growth 48h: inconclusive; Pf growth 96h: 12µM; NS1 function inh: inactive; SARS PLpro yeast: inactive

What do the screens show for `CCCN(CC(=O)Nc1ccc(F)c(F)c1F)C(=O)CN1C(=O)NC2(CCCCC2)C1=O`?
RE007 growth inh: inactive

What do the screens show for `CCOC(=O)N1CCN(Cc2ccccn2)CC1`?
RE007 growth inh: inactive; Pf growth 48h: inactive; Pf growth 96h: inactive; NS1 function inh: inactive

What do the screens show for `C=CCNC(=O)Nc1ccc(OCC)cc1`?
RE007 growth inh: inactive; Pf growth 48h: inactive; NS1 function inh: inactive; SARS PLpro yeast: inactive

Results for CCC(C)NC(=O)CCc1nc2ccccc2n1-c1ccccc1 (stereo not given) ?
RE007 growth inh: inactive; Pf growth 48h: inactive; Pf growth 96h: inactive; NS1 function inh: inactive; SARS PLpro yeast: inactive

How did CCc1ccc(N(CC(=O)NC(C)C)C(=O)CCC(=O)Nc2ccccn2)cc1 do in these assays?
RE007 growth inh: inactive; Pf growth 48h: inactive; Pf growth 96h: inconclusive; NS1 function inh: inactive; SARS PLpro yeast: inactive

What do the screens show for `C[N+]1(C)CCCC(OC(=O)C(O)(c2ccccc2)c2ccccc2)C1` (stereo not given)?
RE007 growth inh: inactive

How did OC[C@@H]1CN(Cc2ccc3c(c2)OCO3)C[C@H](n2cnc3c(N4CCN(c5ccccc5)CC4)ncnc32)O1 do in these assays?
RE007 growth inh: inactive

Results for O=C(c1ccc(F)cc1)C1CCN(C(=O)Nc2ccccc2Cl)CC1 ?
RE007 growth inh: inactive; Pf growth 48h: inactive; Pf growth 96h: 2.9µM; SARS PLpro yeast: inactive

What do the screens show for `CCC1CCc2sc(C(=O)NCC(c3ccc(OC)cc3)N3CCCC3)cc2C1` (stereo not given)?
RE007 growth inh: inactive; Pf growth 48h: 12µM; Pf growth 96h: inconclusive; SARS PLpro yeast: inactive

How did COCCNC(=O)c1cc(-c2ccc(-c3ccccc3)cc2)nc2ccccc12 do in these assays?
RE007 growth inh: inactive; Pf growth 48h: inactive; Pf growth 96h: inactive; NS1 function inh: inactive; SARS PLpro yeast: inactive
